Assay [1] concerns the target POU1 (OCT1 POU domain) (human, UniProt P14859 260-458). The assay can be described thus: EMSA-SELEX-seq; no BOB1; 20 mM Tris-HCl pH 7.6, 140 mM NaCl, 10% glycerol, 0.5 mM EDTA, 0.05% Triton X-100, 0.1 mg/mL BSA, 0.1 mg/mL poly(dI-dC), 5 mM DTT, room temperature, 20 min; high values mean tight binding. The conditions noted are these: protein: recombinant; dsDNA, one strand shown. In outline: (§1)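 Binding preference is reported as the percentage of sequenced 8-mers that match a motif pattern. Tagged POU-domain proteins were made in E. coli BL21, purified under denaturing conditions and renatured. A 30 ng portion was combined with 300 ng of a PCR-amplified double-stranded random 35-nt library, with or without 28 ng coactivator protein, in 20 μL Tris–HCl pH 7.6 binding buffer for 20 min at RT. Complex bands were excised from native 6% PAGE, eluted and PCR-amplified over four rounds before Illumina sequencing.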
On the technique in general: In EMSA bound probe runs differently from free probe, usually more slowly.

Assay [2] addresses POU1 (OCT1 POU domain);BOB1 (OBF1, OCA-B) (human;human, UniProt P14859;Q16633 260-458;1-256, |). The assay can be described thus: EMSA-SELEX-seq; with BOB1 (ternary complex band); 20 mM Tris-HCl pH 7.6, 140 mM NaCl, 10% glycerol, 0.5 mM EDTA, 0.05% Triton X-100, 0.1 mg/mL BSA, 0.1 mg/mL poly(dI-dC), 5 mM DTT, room temperature, 20 min; high values mean tight binding. The conditions noted are these: protein: recombinant;recombinant; copies: 1;1; dsDNA, one strand shown. The gist of the method:
as §1

Assay [3] deals with T1, POU2 (OCT2 POU domain);BOB1 (OBF1, OCA-B) (human;human, UniProt P09086;Q16633 175-386;1-256, |).
T1 sequence 1: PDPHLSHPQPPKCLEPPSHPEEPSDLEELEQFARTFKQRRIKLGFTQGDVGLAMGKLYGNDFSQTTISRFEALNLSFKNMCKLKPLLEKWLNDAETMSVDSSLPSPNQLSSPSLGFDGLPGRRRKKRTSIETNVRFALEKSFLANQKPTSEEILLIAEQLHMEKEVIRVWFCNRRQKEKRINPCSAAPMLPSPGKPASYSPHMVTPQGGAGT
T1 sequence 2: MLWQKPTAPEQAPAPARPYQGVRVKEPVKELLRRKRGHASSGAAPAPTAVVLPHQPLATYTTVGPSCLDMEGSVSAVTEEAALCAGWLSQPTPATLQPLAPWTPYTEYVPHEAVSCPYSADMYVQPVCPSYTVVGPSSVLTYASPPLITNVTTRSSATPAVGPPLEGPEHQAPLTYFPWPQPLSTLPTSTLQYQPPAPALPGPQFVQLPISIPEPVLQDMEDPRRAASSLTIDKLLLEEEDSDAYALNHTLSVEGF
The assay is described as above. The following applies: protein: recombinant;recombinant; copies: 1;1; dsDNA, one strand shown. In outline:
as §1

The target of assay [4] is T2, POU2 (OCT2 POU domain) (human, UniProt P09086 175-386).
T2 sequence: T1 sequence 1
The assay can be described thus: EMSA-SELEX-seq; no BOB1; 20 mM Tris-HCl pH 7.6, 140 mM NaCl, 10% glycerol, 0.5 mM EDTA, 0.05% Triton X-100, 0.1 mg/mL BSA, 0.1 mg/mL poly(dI-dC), 5 mM DTT, room temperature, 20 min; high values mean tight binding. The conditions noted are these: protein: recombinant; dsDNA, one strand shown. In outline: as §1

The record followed here is article PMC10812921, “Transcriptional Coactivator BOB1 (OBF1, OCA-B) Modulates the Specificity of DNA Recognition by the POU-Domain Factors OCT1 and OCT2 in a Monomeric Configuration”.

Sequence of POU1 (OCT1 POU domain) (P14859 260-458): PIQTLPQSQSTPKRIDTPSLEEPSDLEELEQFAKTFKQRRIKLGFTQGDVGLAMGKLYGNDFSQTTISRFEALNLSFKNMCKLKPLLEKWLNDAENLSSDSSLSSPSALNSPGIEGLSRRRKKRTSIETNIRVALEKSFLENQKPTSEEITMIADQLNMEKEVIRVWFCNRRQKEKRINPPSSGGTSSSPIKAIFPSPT

Turning to ACTCCAAC, the results for the binding signal in assay [1], in assay [2] and in assay [3] were 0.0126 % of ANNNNAAN 8-mers, 0.0113 % of ANNNNAAN 8-mers and 0.0198 % of ANNNNAAN 8-mers, respectively.
Regarding ATTGTAAC, the binding signal is 0.0362 % of ANNNNAAN 8-mers in assay [1], 0.0374 % of ANNNNAAN 8-mers in assay [4], 0.0336 % of ANNNNAAN 8-mers in assay [2] and 0.0371 % of ANNNNAAN 8-mers in assay [3].
For the sequence ACGACAAG, the binding signal in assay [1] was 0.0175 % of ANNNNAAN 8-mers; in assay [4] it was 0.023 % of ANNNNAAN 8-mers; in assay [2], 0.0215 % of ANNNNAAN 8-mers; in assay [3], 0.0231 % of ANNNNAAN 8-mers.
Taken in the same sequence, the figures for AGATTAAA were 0.105 % of ANNNNAAN 8-mers, 0.11 % of ANNNNAAN 8-mers, 0.0648 % of ANNNNAAN 8-mers and 0.071 % of ANNNNAAN 8-mers.
As to ACGCAAAG, the binding signal in assay [1] was 0.098 % of ANNNNAAN 8-mers; in assay [4], 0.061 % of ANNNNAAN 8-mers; in assay [2], 0.163 % of ANNNNAAN 8-mers; in assay [3] it was 0.0809 % of ANNNNAAN 8-mers.
In the case of AAACGAAA, the binding signal in assay [1] was 0.0568 % of ANNNNAAN 8-mers; in assay [4] it was 0.0558 % of ANNNNAAN 8-mers; in assay [2], 0.0644 % of ANNNNAAN 8-mers; in assay [3], 0.052 % of ANNNNAAN 8-mers.
In the case of AATCAAAA, the binding signal in assay [1] was 0.122 % of ANNNNAAN 8-mers; in assay [4] it was 0.099 % of ANNNNAAN 8-mers; in assay [2], 0.142 % of ANNNNAAN 8-mers; in assay [3], 0.0792 % of ANNNNAAN 8-mers.
With ACAGGAAT, the binding signal is 0.0622 % of ANNNNAAN 8-mers in assay [1], 0.0685 % of ANNNNAAN 8-mers in assay [4], 0.0476 % of ANNNNAAN 8-mers in assay [2] and 0.0702 % of ANNNNAAN 8-mers in assay [3].
Take ACTTTAAC: the binding signal in assay [1] was 0.032 % of ANNNNAAN 8-mers; in assay [4] it was 0.0345 % of ANNNNAAN 8-mers; in assay [2], 0.0304 % of ANNNNAAN 8-mers; in assay [3], 0.0355 % of ANNNNAAN 8-mers.
For AACGAAAC the same measures were 0.0225 % of ANNNNAAN 8-mers, 0.027 % of ANNNNAAN 8-mers, 0.0238 % of ANNNNAAN 8-mers and 0.0157 % of ANNNNAAN 8-mers.
Consider ACGCAAAC, for which the binding signal is 0.0614 % of ANNNNAAN 8-mers in assay [1], 0.0437 % of ANNNNAAN 8-mers in assay [4], 0.103 % of ANNNNAAN 8-mers in assay [2] and 0.0512 % of ANNNNAAN 8-mers in assay [3].
Taken in the same sequence, the figures for AACGAAAA were 0.0522 % of ANNNNAAN 8-mers, 0.0529 % of ANNNNAAN 8-mers, 0.0597 % of ANNNNAAN 8-mers and 0.0462 % of ANNNNAAN 8-mers.
Turning to AGTCCAAA, the binding signal is 0.0256 % of ANNNNAAN 8-mers in assay [1], 0.0299 % of ANNNNAAN 8-mers in assay [4], 0.0332 % of ANNNNAAN 8-mers in assay [2] and 0.0281 % of ANNNNAAN 8-mers in assay [3].
For ATATCAAC, the binding signal in assay [1] is 0.0481 % of ANNNNAAN 8-mers; in assay [4], 0.0449 % of ANNNNAAN 8-mers; in assay [2], 0.0367 % of ANNNNAAN 8-mers; in assay [3], 0.0471 % of ANNNNAAN 8-mers.
On to AATCCAAA, for which the binding signal is 0.0507 % of ANNNNAAN 8-mers in assay [1], 0.0386 % of ANNNNAAN 8-mers in assay [4], 0.0726 % of ANNNNAAN 8-mers in assay [2] and 0.0371 % of ANNNNAAN 8-mers in assay [3].
For the sequence AGTGGAAC, the binding signal in assay [1] was 0.0267 % of ANNNNAAN 8-mers; in assay [4] it was 0.0207 % of ANNNNAAN 8-mers; in assay [2], 0.0281 % of ANNNNAAN 8-mers; in assay [3], 0.0314 % of ANNNNAAN 8-mers.
